Measurements published in PubChem BioAssay AID2284058 (EPA ToxCast).
Calls of active or inactive are those of the source. The calls were made as follows: active = hit-call score of the fitted dose curve at least 0.9, where 1 is the maximum; inactive = score below 0.9.

target: CYP2C9, CYP2C9 (gene 1559) (UniProt P11712); assay: ERF_FR_ADME_hCYP2C9: Eurofins (ERF) CYP450-related Enzyme Activity (ADME) Assay for CYP2C9
Method: ERF_FR_ADME_hCYP2C9 is a biochemical, single-readout assay that uses extracted gene-proteins in a cell-free assay. Measurements were taken 0.66 hour after chemical dosing in a 96-well plate. See CYP2C9 inhibition (recombinant, MFC substrate).ERF_FR_ADME_hCYP2C9 is an assay component calculated from the ERF_FR_ADME_hCYP2C9 assay. It is designed to measure enzyme activity using a type of enzyme reporter as detected by fluorescence intensity of HFC with fluorimetry technology.Data from the assay component ERF_FR_ADME_hCYP2C9 was analyzed at the assay endpoint, ERF_FR_ADME_hCYP2C9, in the positive analysis fitting direction relative to acetonitrile as the negative control and baseline of activity. Using a type of enzyme reporter, loss-of-signal activity can be used to understand changes in enzymatic activity as they relate to gene CYP2C9. To generalize the intended target to other relatable targets, this assay endpoint is annotated to the cyp intended target family, where the subfamily is steroidogenesis-related.
Human cells are incubated for 15 minutes at 37C with Diclofenac as substrate and Sulfaphenazole as control inhibitor. Test Sample Requirements: Minimum for 1) Screen: 25 ul of 10 mM stock -OR- 1 mg (pre-weighed) for 10 uM final testing. 2) Dose Response: 60 ul of 10 mM stock -OR- 1 mg (pre-weighed). […]

CYP2C9, CYP2C9 (gene 1559), sequence (P11712 whole entry, looked up): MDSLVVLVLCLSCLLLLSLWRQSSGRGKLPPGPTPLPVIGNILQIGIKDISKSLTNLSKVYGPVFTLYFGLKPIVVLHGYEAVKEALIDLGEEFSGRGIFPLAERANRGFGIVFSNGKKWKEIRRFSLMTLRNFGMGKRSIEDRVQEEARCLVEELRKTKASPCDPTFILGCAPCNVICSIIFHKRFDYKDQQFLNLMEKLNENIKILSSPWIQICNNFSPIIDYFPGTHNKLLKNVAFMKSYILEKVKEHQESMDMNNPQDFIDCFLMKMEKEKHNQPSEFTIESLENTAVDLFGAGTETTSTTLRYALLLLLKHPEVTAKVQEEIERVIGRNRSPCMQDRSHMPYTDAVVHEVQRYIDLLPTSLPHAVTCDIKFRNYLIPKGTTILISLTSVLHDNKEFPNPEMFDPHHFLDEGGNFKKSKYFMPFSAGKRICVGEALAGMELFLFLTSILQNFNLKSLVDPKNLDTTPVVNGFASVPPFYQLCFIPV

Compound	AC50
O=C(/C=C/c1ccc(O)cc1)CC(=O)/C=C/c1ccc(O)cc1	502 nM (active)
